Most compounds without a hit are left out; they make up all but 2.4% or so of the library.
D2 PAM-1 – potentiates the human D2 dopamine receptor allosterically. 0.23% of 360,000 active. P14416. potentiation, % (no concentration beside the values). DiscoveRx D2 beta-arrestin cells, luminescence, 90 min; 100% = 57 uM dopamine signal; in the data active means potentiation above about 50%; inconclusive means mostly about 30% to 49%
Target sequence (P14416 whole entry, looked up): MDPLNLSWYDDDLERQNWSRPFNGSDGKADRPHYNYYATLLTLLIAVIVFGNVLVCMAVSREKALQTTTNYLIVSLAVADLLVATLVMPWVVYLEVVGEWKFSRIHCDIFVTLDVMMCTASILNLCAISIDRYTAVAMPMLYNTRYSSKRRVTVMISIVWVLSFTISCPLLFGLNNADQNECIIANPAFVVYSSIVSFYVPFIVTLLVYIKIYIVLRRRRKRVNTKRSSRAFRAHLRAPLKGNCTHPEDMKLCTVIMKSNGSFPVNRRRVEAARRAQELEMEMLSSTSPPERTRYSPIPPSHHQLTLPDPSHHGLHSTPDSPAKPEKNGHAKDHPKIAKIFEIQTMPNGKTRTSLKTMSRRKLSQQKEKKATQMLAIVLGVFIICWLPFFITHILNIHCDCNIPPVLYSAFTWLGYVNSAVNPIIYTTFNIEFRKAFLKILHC
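PathHunter D2 cells, attached overnight at 37 deg C, received compound in DMSO plus dopamine at EC20 (50 nM final) for 90 min at 37 deg C. Beta-arrestin recruitment was read as luminescence after 1 h with detection reagent at ambient temperature.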
D2 ag-1 – agonists of human D2 dopamine receptor (beta-arrestin); P14416; DiscoveRx PathHunter D2 beta-arrestin, luminescence, 90 min; 100% = 57 uM dopamine signal; activation, % (concentration not given with the values); 0.084% of 360,000 active; in the data active means activation above about 40%; inconclusive means between about 15% and that limit
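DiscoveRx PathHunter D2 beta-arrestin cells (2,100/well) attached overnight, then compound-stimulated 90 min at 37 C in HBSS/10 mM HEPES/0.1% Tween-20 buffer; beta-galactosidase complementation read by luminescence after 1 h at ambient temperature. Dopamine 57 uM final (EC100) as control.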
D2 PAM-2 – D2 dopamine receptor (human) potentiation. P14416. AID 485347. 0.34% of 340,000 active. potentiation, % at 10 µM. HEK293 T-REx D2, calcium flux, EC20 dopamine potentiation;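 active means potentiation over 3 SD above the plate norm, cut at about 30% in these data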
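Tetracycline-induced Hek293 Trex D2 cells, force-coupled to calcium, loaded with no-wash calcium dye. Compound added with 180 s kinetic read for agonism, then EC20 dopamine and a further 180 s read for potentiation.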
D2 ag-2 – activates the human D2 dopamine receptor; HEK293 T-REx D2 cells, calcium flux agonist mode; activation, % at 2 µM; AID 485358; 0.53% of 340,000 active; P14416;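 active means activation over 3 SD above normal in the single-dose calcium agonist read, cut at about 30% in these data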
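Agonism is scored from calcium flux in a force-coupled, inducible HEK293 cell line expressing D2, read kinetically for 180 s after compound addition against dopamine controls.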
D2 antag – antagonizes the human D2 dopamine receptor; AID 485344; 2% of 340,000 active; HEK293 TREx D2 cells, calcium flux, dopamine EC80; inhibition, % at 10 µM; P14416; in the data active means inhibition above about 30%; inactive means below that, where a call was filed
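Tetracycline-induced HEK293 TREx cells expressing D2 receptor forced-coupled to calcium signalling, loaded with no-wash calcium dye. Compounds added and calcium flux read 180 s, then dopamine added at EC80 and read a further 180 s.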
Hits are given with their value.

Results for O=C(CCN=C1NS(=O)(=O)c2ccccc21)OCc1nnc(-c2ccc([N+](=O)[O-])cc2)o1 ?
D2 PAM-1: 68.7; D2 ag-1: inactive

What do the screens show for `CC1CCc2c(sc3nc(-c4cc5cc(Br)ccc5oc4=O)[nH]c(=O)c23)C1` (stereo not drawn)?
D2 PAM-2: inactive; D2 ag-2: inactive

Results for O=C(NCCCN1CCN(c2ccccc2)CC1)C1CCCN(c2ncnc3c2nc2n3CCCCC2)C1 (stereo not drawn) ?
D2 PAM-1: inactive; D2 ag-1: inactive; D2 PAM-2: inactive; D2 ag-2: inactive; D2 antag: 59.5

Results for CC1(C)CC(=O)N(CC(=O)NC2CCCC2)c2ccccc2S1(=O)=O ?
D2 PAM-1: inactive; D2 ag-1: inactive; D2 PAM-2: inactive; D2 ag-2: inactive; D2 antag: inactive

Results for COc1ccc(C(=O)Nc2nnc(Cc3ccc(OC)c(OC)c3)s2)c(OC)c1 ?
D2 PAM-1: inactive; D2 ag-1: inactive; D2 PAM-2: inactive; D2 ag-2: inactive; D2 antag: inactive

How did CCc1ccc(CN(C)C(=O)c2cc(S(=O)(=O)N3CCOCC3)ccc2N2CCCC2)cc1 do in these assays?
D2 PAM-1: inactive; D2 ag-1: inactive; D2 PAM-2: inactive; D2 ag-2: inactive; D2 antag: inactive

Results for COc1ccc(C(=O)/C=C/Nc2ccc([N+](=O)[O-])cc2C)c(OC)c1 ?
D2 PAM-1: inactive; D2 ag-1: inactive; D2 PAM-2: inactive; D2 ag-2: inactive; D2 antag: inactive

Results for COc1cccc(-c2nc(CS(=O)(=O)CC(=O)NCc3cccc(Cl)c3)c(C)o2)c1 ?
D2 PAM-2: inactive; D2 ag-2: inactive

How did CN(C)S(=O)(=O)c1cccc(C(=O)NCCOC(=O)c2cc(F)c(F)cc2Cl)c1 do in these assays?
D2 PAM-1: inactive; D2 ag-1: inactive; D2 PAM-2: inactive; D2 ag-2: inactive; D2 antag: 34.2

Results for N#Cc1c(NC(=S)NC(=O)c2ccccc2)sc2c1CCN(CCc1ccccc1)C2 ?
D2 PAM-2: inactive; D2 ag-2: 44; D2 antag: inactive

What do the screens show for `Cc1sc2ncnc(N3CCN(CCOc4ccc(Cl)cc4)CC3)c2c1C`?
D2 PAM-1: inactive; D2 ag-1: inactive; D2 PAM-2: inactive; D2 ag-2: inactive; D2 antag: 35

How did Cc1ccc(SCCC(=O)NC(C)C)cc1 do in these assays?
D2 PAM-1: inactive; D2 ag-1: inactive; D2 PAM-2: inactive; D2 ag-2: inactive; D2 antag: 32.2

How did O=C(NCc1ccc(F)cc1)C(=O)NCC1OCCCN1S(=O)(=O)c1cccs1 (stereo not drawn) do in these assays?
D2 PAM-1: inactive; D2 ag-1: inactive; D2 PAM-2: inactive; D2 ag-2: inactive; D2 antag: inactive

How did CCCC(=O)Nc1c(-c2ccccc2)[nH][nH]c1=O do in these assays?
D2 PAM-1: inactive; D2 ag-1: inactive

What do the screens show for `COc1cc(-c2nc(C(=O)NC3CCCCC3)cc3c2[nH]c2ccccc23)cc(OC)c1OC`?
D2 PAM-1: inactive; D2 ag-1: inactive; D2 PAM-2: inactive; D2 ag-2: inactive; D2 antag: inactive

How did CC(C)Oc1ccc(S(=O)(=O)N2CCCCC2)cc1NC(=O)CN1CCCC1c1cccs1 (stereo not drawn) do in these assays?
D2 PAM-1: inactive; D2 ag-1: inactive; D2 PAM-2: inactive; D2 ag-2: inactive; D2 antag: 33

How did Cc1ccc2[nH]c(=O)c(CN(CCCN3CCOCC3)C(=O)Nc3ccc(Cl)cc3)cc2c1 do in these assays?
D2 PAM-1: inactive; D2 ag-1: inactive; D2 PAM-2: inactive; D2 ag-2: inactive; D2 antag: 31

Results for COc1cccc(NC(=O)Cn2c(=O)n(CCCCC(=O)NCCc3ccccc3)c(=O)c3ccccc32)c1 ?
D2 PAM-2: inactive; D2 ag-2: inactive

What do the screens show for `COc1ccc(/C=C2\CC/C(=C\c3ccc(OC)c(OC)c3)C2=O)cc1OC`?
D2 PAM-1: inactive; D2 ag-1: inactive; D2 PAM-2: inactive; D2 ag-2: inactive; D2 antag: inactive

How did CCN(CC)S(=O)(=O)c1ccc2c(c1)N(CC(=O)Nc1c(C)cccc1C)C(=O)C1CCCN21 (stereo not drawn) do in these assays?
D2 PAM-2: inactive; D2 ag-2: inactive

Results for C/C(CC(=O)Nc1ccc2c(c1)OCCO2)=N\NC(=O)C(=O)Nc1ccccc1C ?
D2 PAM-1: inactive; D2 ag-1: inactive; D2 PAM-2: inactive; D2 ag-2: inactive; D2 antag: 32.0

Results for C=C1CCN([C@@H](CC(C)C)C(=O)N2CCOCC2)S(=O)(=O)c2ccccc21 ?
D2 PAM-1: inactive; D2 ag-1: inactive

Results for Cc1ccc(NC(=O)Nc2nc(-c3ccc(C)s3)cs2)cc1 ?
D2 PAM-1: inactive; D2 ag-1: inactive; D2 PAM-2: 45.3; D2 ag-2: inactive; D2 antag: inactive

Results for COc1ccc(CCNC(=O)C(=O)c2cn(CC(=O)N3CCCC3)c3ccccc23)cc1 ?
D2 PAM-1: inactive; D2 ag-1: inactive

How did Cc1ccc(CN(C(=O)c2ccc(F)cc2)c2ccccn2)o1 do in these assays?
D2 PAM-2: inactive; D2 ag-2: inactive

Results for COc1cccc(NC(=O)CN(c2cccc(OC)c2)S(C)(=O)=O)c1 ?
D2 PAM-1: inactive; D2 ag-1: inactive; D2 PAM-2: inactive; D2 ag-2: inactive; D2 antag: 38.1

What do the screens show for `CSc1ccc(/C=C/C(=O)OCC(=O)NC2CCCC2)cc1`?
D2 PAM-1: inactive; D2 ag-1: inactive

How did C#CCn1c(=NC(=O)c2ccc(S(=O)(=O)N3CCCc4ccccc43)cc2)sc2cc(S(N)(=O)=O)ccc21 do in these assays?
D2 PAM-1: inactive; D2 ag-1: inactive; D2 PAM-2: inactive; D2 ag-2: inactive; D2 antag: 48

What do the screens show for `CCC(C(=O)Nc1ccccc1C(=O)OC)n1c(C)c2cnn(-c3ccccc3)c(=O)c2c1C` (stereo not drawn)?
D2 PAM-2: inactive; D2 ag-2: inactive

How did COc1ccc(-c2csc(C)n2)cc1Br do in these assays?
D2 PAM-1: inactive; D2 ag-1: inactive; D2 PAM-2: inactive; D2 ag-2: inactive; D2 antag: 36.4

Results for CN(C)S(=O)(=O)c1ccc(Cl)c(NC(=O)CN2CCCC2)c1 ?
D2 PAM-1: inactive; D2 ag-1: inactive; D2 PAM-2: inactive; D2 ag-2: inactive; D2 antag: 35.9

Results for COc1cccc(NC(=O)c2nnn(Cc3ccc(OC)c(Br)c3)c2N)c1 ?
D2 PAM-2: inactive; D2 ag-2: inactive

How did O=S(=O)(NCCc1cn2ccccc2n1)c1ccc(-c2ccccc2)cc1 do in these assays?
D2 PAM-1: inactive; D2 ag-1: inactive; D2 PAM-2: inactive; D2 ag-2: inactive; D2 antag: inactive

Results for FC(F)Oc1ccc(NC(=S)NC2CCCCCCC2)cc1 ?
D2 PAM-1: inactive; D2 ag-1: inactive; D2 PAM-2: inactive; D2 ag-2: inactive; D2 antag: 33.3

Results for CN(CC(=O)Nc1ccc(S(=O)(=O)N2CCCC2)cc1)CC(=O)Nc1ccc(F)c(F)c1F ?
D2 PAM-1: inactive; D2 ag-1: inactive; D2 PAM-2: inactive; D2 ag-2: inactive; D2 antag: inactive

Results for CCn1c(=O)c([N+](=O)[O-])c(NCC(O)c2ccccc2)c2ccccc21 (stereo not drawn) ?
D2 PAM-1: inactive; D2 ag-1: inactive; D2 PAM-2: inactive; D2 ag-2: inactive; D2 antag: inactive
